Screens: PubChem BioAssay, National Center for Advancing Translational Sciences (NCATS)
IL1B secr inh: blocks inflammasome-driven IL-1 beta release; 360,000 tested, 4.7% active; AID 743279; activity change, % at 57.5 µM; THP-1 LPS/ATP IL-1B secretion, AlphaLISA, 16 h; active compounds read low; in the data active means activity change below about -50%; inconclusive means mostly about -30% to -49%; further: on the % scale 0 is the no-effect control and ±100 the full control effect
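Secreted IL-1B measured by AlphaLISA bead assay after 16 h compound exposure of THP-1 cells; compounds (final up to 57.5 uM) added 1 h before LPS (250 ng/mL) and ATP (1.25 mM) stimulation; lower signal means less secretion.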
TGFb inhibitor: blocks TGF-b signaling. Potency, µM (doses to about 46.1 µM), without a hit: at the highest dose activity, negative = inhibition, usual class: inhibitors. 410,000 tested, 1.2% active. AID 588855. HepG2 CAGA-GFP TGF-b/SMAD3 reporter, GFP fluorescence, 18 h; TGF-beta stimulated, 500 pg/mL final; further: potency means the concentration at half of the fitted maximal effect; on the % scale 0 is the no-effect control and ±100 the full control effect; nearly all actives have a fitted effect of over 65% in size
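HEPG2 CAGA-GFP reporter cells (1000/well, DMEM with 1% FBS) received compounds, then recombinant TGF-beta at 500 pg/mL final for 18 hours at 37 degrees C. Per-cell GFP summed per well was normalised to unstimulated and stimulated DMSO controls before curve fitting.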
TDP1 inh: blocks human tyrosyl-DNA phosphodiesterase 1. Potency, µM (doses to about 130 µM), for inactives: at the highest dose activity change, negative = inhibition, usual class: inhibitors. recombinant TDP1, AlphaScreen DNA substrate cleavage. Q9NUW8. AID 485290. 350,000 tested, 0.28% active; further: potency means the concentration at half of the fitted maximal effect; on the % scale 0 is the no-effect control and ±100 the full control effect; nearly all actives have a fitted effect of over 40% in size
Target sequence (Q9NUW8 whole entry, looked up): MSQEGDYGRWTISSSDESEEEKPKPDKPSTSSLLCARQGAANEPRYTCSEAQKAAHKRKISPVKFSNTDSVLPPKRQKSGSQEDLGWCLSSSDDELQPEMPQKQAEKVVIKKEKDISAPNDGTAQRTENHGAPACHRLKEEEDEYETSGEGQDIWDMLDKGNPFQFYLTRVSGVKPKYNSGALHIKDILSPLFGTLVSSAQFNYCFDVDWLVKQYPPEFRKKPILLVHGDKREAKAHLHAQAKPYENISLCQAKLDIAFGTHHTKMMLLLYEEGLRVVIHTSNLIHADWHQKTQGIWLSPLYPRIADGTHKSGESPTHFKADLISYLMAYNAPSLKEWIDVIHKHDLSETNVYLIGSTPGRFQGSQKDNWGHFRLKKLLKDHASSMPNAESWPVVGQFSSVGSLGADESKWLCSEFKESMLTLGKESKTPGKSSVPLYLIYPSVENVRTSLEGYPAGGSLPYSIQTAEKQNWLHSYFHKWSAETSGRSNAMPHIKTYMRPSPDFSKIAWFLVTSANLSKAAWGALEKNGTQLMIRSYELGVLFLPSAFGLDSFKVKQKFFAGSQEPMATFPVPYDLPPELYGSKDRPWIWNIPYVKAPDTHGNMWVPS
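Enzyme-compound mixtures sat 15 min at room temperature, followed by a 5 min reaction with 15 nM final substrate and 10 min with AlphaScreen beads. Recombinant human Tdp1 was used at 1 nM final.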
DT40 TDP1 no CPT: qHTS for Inhibitors of human tyrosyl-DNA phosphodiesterase 1 (TDP1): qHTS in cells in absence of CPT. DT40 Tdp1-/- hTDP1 cells, no CPT, ATP luminescence, 48 h. Potency, µM (top dose mostly 46.2 µM), for inactives: at the top dose activity change, negative = growth inhibition, most hits filed as inhibitors. 420,000 tested, 15% active; further: potency means the concentration at half of the fitted maximal effect; on the % scale 0 is the no-effect control and ±100 the full control effect; nearly all actives have a fitted effect of over 55% in size
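Compound effects on proliferation are scored in DT40 Tdp1-/-;hTDP1 cells in the absence of CPT. ATP levels (CellTiter-Glo luminescence) are recorded after a ≥48 hr, 37 °C incubation.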
DT40 TDP1 CPT: DT40-hTDP1 cell growth loss with CPT; chicken DT40 Tdp1-/-;hTDP1 cells + 20 nM CPT, ATP luminescence, 48 h; 420,000 tested, 12% active; Potency, µM (doses to about 46.2 µM), without a hit: at the top dose activity change, negative = growth inhibition, most hits filed as inhibitors; AID 686979; further: potency means the concentration at half of the fitted maximal effect; on the % scale 0 is the no-effect control and ±100 the full control effect; nearly all actives have a fitted effect of over 55% in size
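Chicken DT40 Tdp1-/- cells complemented with human TDP1, 400 cells/well, exposed to compounds plus 20 nM camptothecin for at least 48 h at 37 C; viability read as ATP content by CellTiter-Glo luminescence.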
HepG2 tox: counter-screen for TGF-b inhibitors: cytotoxicity in HepG2 cells. HepG2 CAGA-GFP viability, ATP luminescence, 18 h. Potency, µM (series often up to 46.1 µM), inactives show top-dose activity change, negative = cytotoxicity, actives largely listed as cytotoxic. AID 588856. 410,000 tested, 0.76% active; further: potency means the concentration at half of the fitted maximal effect
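HepG2 CAGA-GFP cells (1000/well, DMEM with 1% FBS) received compound, then TGF-beta at 500 pg/mL final, and were incubated 18 hours at 37 degrees C. Viability was read by CellTiter-Glo luminescence. Media-only wells were set as complete cell-killing and DMSO as no toxicity.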
Active calls of the source: *; i = inactive; u = inconclusive; x = not tested or not shown; ! = a repeat was not active; [ ] = remark or other dose. An excerpt weighted towards active compounds, which were near 18% of everything screened. Unless noted, the call rests on the fitted dose curve; in most records, active means well fitted curve in the direction sought with a large enough effect; inconclusive means small, poorly fitted or top-dose-only effect, or another doubt; inactive means no such curve, though single readings can be large; an effect the other way counts as inactive or inconclusive.

SMILES | IL1B secr inh | TGFb inhibitor | TDP1 inh | DT40 TDP1 no CPT | DT40 TDP1 CPT | HepG2 tox
Cc1csc(N=Nc2ccc(N(C)C)cc2)[n+]1[O-] | -80* | -15% | x | 9.2µM* | 10µM* | -37%
O=C(N[C@H](Cc1cc(=O)[nH]c2ccccc12)C(=O)O)c1ccc(Cl)cc1 | -15 | 1% | x | u | u | -2%
CCCCCCc1cc2cc(-c3nnc(-c4cc(OC)c(OC)c(OC)c4)o3)c(=O)oc2cc1O | 40 | 60% | 5% | 23µM* | u | 6%
CCN(C[C@H]1N[C@@](CC)(C(=O)OC)[C@H]2C(=O)N(Cc3ccccc3)C(=O)[C@@H]12)C(=O)C1CCCCC1 | -22 | -10% | 0% | u | -19% | -23%
CCc1ccc(NCc2cc3cc4c(cc3n(CC(=O)Nc3ccc(OC)cc3)c2=O)OCO4)cc1 | x | -3% | 4% | 4.6µM* | u | -20%
O=C(N/N=C(\c1ccccc1)c1cccnc1)C(O)(c1ccccc1)c1ccccc1 | -16 | -15% | 2% | u | u | 11µM*
O=C(COC(=O)[C@@H]1CCCN1S(=O)(=O)c1ccccc1F)Nc1ccc(OC(F)F)cc1 | -6 | -2% | 5% | -7% | 1% | -2%
Cc1ccc(S(=O)(=O)NC(CCc2ccccc2)CC(=O)C(C)(C)C)cc1 (configuration not stated) | 4 | u | 3% | 16µM* | 23µM* | -15%
c1ccc(-c2csc(Nc3cccnc3)n2)nc1 | -2 | -8% | 5% | u | u | -11%
N#CCCn1c(=O)c(-c2cccs2)nc2cnc(OCc3ccccc3)nc21 | x | x | x | -9% | 14% | x
C=CC1=CCN(S(=O)(=O)C(C)(C)C)[C@H]1CCO | 16 | -2% | x | -8% | -19% | -6%
N[C@H](CCC(=O)NCC(=O)O)C(=O)O | x | x | 0% | -31% | u | x
Oc1cc2c(cc1CN1CCN(c3cccc(C(F)(F)F)c3)CC1)CCC2 | 8 | 5% | 4% | -10% | -26% | 5%
Cc1ccc(NCc2nnc(SCC(=O)NCc3ccco3)n2CC2CCCO2)c(C)c1 (configuration not stated) | -18 | -17% | 5% | -19% | -16% | -18%
C#CCOCCOCCOCCNc1nc(N2CCN(C(=O)CCCCCCCCCCNC(=O)[C@H](CCCCN)n3cc(C)nn3)CC2)nc(N2CCN(C(=O)CCCCCCCCCCNC(=O)[C@H](CCCCN)n3cc(CCCC(=O)O)nn3)CC2)n1 | 0 | u | 5% | -7% | -4% | 8%
CCCCCCN1C[C@H](n2cc(-c3ccc(F)cc3)nn2)[C@@H](O)C[C@@H]1c1ccc(OC)cc1 | -1 | u | x | u | u | -63%
Cc1ccccc1C(=O)Nc1nc(-c2ccc(Br)cc2)ns1 | x | -30% | -5% | 21µM* | 16µM* | -43%
O=C(NC1CCCCC1)C(c1ccnc2ccccc12)n1c(=O)c(-c2ccccc2)nc2ccccc21 (configuration not stated) | 55 | x | x | 13µM* | 10µM* | x
c1ccc2c(c1)OCC(c1csc3ncnc(N4CCCCC4)c13)O2 (configuration not stated) | 6 | -3% | 2% | u | u | -46%
COc1ccc(S(=O)(=O)NCc2ccco2)c2ccccc12 | 16 | -25% | 4% | -8% | 2% | -18%
CCOc1ccc(NC(=O)c2oc3ccccc3c2NC(=O)C(C)Oc2ccccc2)cc1 (configuration not stated) | x | 0% | 9% | 21µM* | u | -14%
O=C(Nc1nc2n(n1)C(c1ccc(Cl)cc1)C=C(c1ccccc1)N2)c1ccco1 (configuration not stated) | x | 12% | 3% | 21µM* | 21µM* | -24%
CNc1ccc(O)cc1 | x | x | 15% | x | x | x
COc1cc(OC)c(NC(=O)CCc2nc(C3=CCN(Cc4cccc(Cl)c4)CC3)no2)cc1Cl | x | u | 5% | 8.2µM* | 23µM* | -22%
Cn1c(=O)c2c(ncn2CC(=O)Nc2cccc(Cl)c2Cl)n(C)c1=O | x | 20% | 3%[12.3 µM] | u | u | 0%
SMILES | IL1B secr inh | TGFb inhibitor | TDP1 inh | DT40 TDP1 no CPT | DT40 TDP1 CPT | HepG2 tox
CCC(C)[C@H]1CN=C(N)N1CCc1cccc(F)c1 (some centres not stated) | -20 | u | x | 13µM* | 18µM* | 3%
COc1cccc(-c2oc3c(c2C#CC2(N)CCCCC2)C(O)CCC3)c1 (configuration not stated) | -11 | x | x | 18µM* | 18µM* | x
O=C(Nc1ccc(OC(F)(F)F)cc1)c1cc(S(=O)(=O)N2CCCCC2)ccc1N1CCOCC1 | -14 | -20% | x | u | u | -3%
CC1(C(=O)Nc2ccc3c(c2)OCO3)Cc2c(-c3ccc4c(c3)OCO4)ccnc2O1 (configuration not stated) | 82 | -18% | x | 2.3µM* | 1.8µM* | -1%
Cc1ccccc1Nc1c(-c2cccs2)nc2cccc(C)n12 | x | -5% | 5% | 13µM* | 15µM* | -6%
CCn1nc(-c2ccccc2)c(-c2ccccc2)c(C(=O)Nc2nc(C)c(C(C)=O)s2)c1=O | x | 0% | 0% | 1.6µM* | 1.6µM* | -3%
O=C(CN1C2=NCCCN2c2ccccc21)c1cccs1 | -19 | 4% | -8% | -22% | 7% | -67%
Cc1ccc(NC(=O)c2ccc(NC(=O)N3CCSc4ncccc43)cc2)cc1Cl | x | -34% | 3% | 12µM* | 16µM* | -7%
O=c1cc(-c2ccccc2)n(S(=O)(=O)c2ccc3ccccc3c2)o1 | 6 | -7% | x | -7% | 0% | -18%
O=C(CNC(=O)c1nn(Cc2ccccc2)c(=O)c2ccccc12)Nc1ccc(F)c(F)c1F | 39 | -3% | 1% | -29% | -17% | -6%
O=C1c2ccccc2NC2CCCCCN12 (configuration not stated) | 0 | 18% | -5% | -3% | -3% | 3%
Cc1ccc(OCC(=O)Nc2nnc(S(=O)(=O)N3CCc4ccccc43)s2)cc1 | x | u | 4% | u | u | -38%
COCCNC(=O)/C(C#N)=C/C=C/c1ccccc1[N+](=O)[O-] | -107* | 20µM* | 4% | 7.3µM* | 10µM* | -7%
CSCc1c(C(=O)NC2CCCc3ccccc32)oc2ccccc12 (configuration not stated) | -7 | -2% | 7% | u | u | -23%
CS(=O)(=O)Nc1cccc(NC(=O)c2cccc3c(-c4cccnc4)coc23)c1 | -8 | 6% | x | 16µM* | 12µM* | -22%
